# In the library only some 2.8% were active in any assay of this set; here they are far more common.
# Pol iota inh = qHTS for Inhibitors of Polymerase Iota | 390,000 compounds, 1% hits | AID 588590, 2011 | Potency, µM (titrated, usually from 115 µM), for inactives: at the top dose activity, negative = inhibition, hits mostly inhibitors | Pol iota fluorescent replication assay, 10 min | DNA polymerase iota (Homo sapiens), Q9UNA4; note: potency is the fitted concentration of half-maximal effect
#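 Fluorescent replication assay read twice, at 0 min and 10 min after adding 50 nM (final) substrate. Enzyme (10 nM) and compounds were first incubated 15 min at room temperature; enzyme-free buffer wells were negative controls.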
# PI5P4Ka inh = qHTS for Inhibitors of phosphatidylinositol 5-phosphate 4-kinase (PI5P4K); Phosphatidylinositol 5-phosphate 4-kinase type-2 alpha (Homo sapiens), P48426; PI5P4Kalpha enzyme, ADP-Glo luminescence, 60 min; stronger effect = lower value; max response, %; 330,000 compounds, 1.2% hits; AID 652105, 2013; active = max response of -50% or lower; inconclusive = between -30% and -50%; inactive = -30% or higher; note: value at the top dose of about 77 µM; % is set by controls: 0 for no effect and ±100 for the full control effect
# Target sequence (P48426 whole entry, looked up): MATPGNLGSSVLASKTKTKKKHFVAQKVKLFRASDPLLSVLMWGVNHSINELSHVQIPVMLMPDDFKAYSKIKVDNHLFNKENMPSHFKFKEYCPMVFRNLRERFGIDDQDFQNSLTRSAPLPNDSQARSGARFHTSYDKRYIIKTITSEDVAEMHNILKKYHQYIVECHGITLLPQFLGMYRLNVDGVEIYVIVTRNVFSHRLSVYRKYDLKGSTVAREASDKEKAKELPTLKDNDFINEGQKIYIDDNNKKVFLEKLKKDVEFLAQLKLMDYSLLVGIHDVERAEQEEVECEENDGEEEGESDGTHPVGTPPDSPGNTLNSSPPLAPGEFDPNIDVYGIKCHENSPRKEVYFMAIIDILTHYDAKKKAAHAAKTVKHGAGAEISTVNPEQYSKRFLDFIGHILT
#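 ADP-Glo luminescence end-point read after a 60 min room-temperature kinase reaction of PI5P4Kalpha plus substrate, initiated with ATP at 5 microM final. Buffer: 0.038 M HEPES pH 7.4, EGTA, 0.1% CHAPS, 5% DMSO.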
# Pol beta inh = qHTS Assay for Inhibitors of DNA Polymerase Beta | 340,000 compounds, 1.3% hits | AID 485314, 2010 | Pol beta primer extension/strand displacement, fluorescence kinetic | Potency, µM (top dose mostly 114 µM), for the others: at the highest dose activity change, negative = inhibition, actives largely listed as inhibitors; note: potency is the fitted concentration of half-maximal effect; % is set by controls: 0 for no effect and ±100 for the full control effect
#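 Human Pol beta at 10 nM; strand-displacement substrate 50 nM final. Compound exposure 15 min at room temperature before start, reaction 10 min at room temperature.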
# Pol eta inh-1 = qHTS for Inhibitors of Polymerase Eta. DNA polymerase eta (Homo sapiens), Q9Y253. recombinant Pol eta, fluorescent DNA replication assay. Potency, µM (top dose mostly 114 µM), for inactives: at the highest dose activity change, negative = inhibition, actives largely listed as inhibitors. 390,000 compounds, 1.2% hits. AID 588591, 2011; note: potency is the fitted concentration of half-maximal effect; % is set by controls: 0 for no effect and ±100 for the full control effect
#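 Fluorescent replication assay: 50 nM final substrate added after a 15 min room-temperature compound preincubation with 10 nM enzyme. Signal taken at 0 min and again at 10 min.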
# Pol kappa inh-1 = qHTS for Inhibitors of Polymerase Kappa. DNA polymerase kappa (Homo sapiens), Q9UBT6. purified Pol kappa, fluorescent DNA synthesis assay, 10 min. Potency, µM (series often up to 107 µM), for the others: at the highest dose activity, negative = inhibition, hits mostly inhibitors. 400,000 compounds, 0.53% hits; note: potency is the fitted concentration of half-maximal effect; % is set by controls: 0 for no effect and ±100 for the full control effect
#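 Pol kappa 10 nM + cpd, 15 min RT; start w/ substrate 50 nM final; fluorescence kinetic read, 0 and 10 min. Neg ctrl: buffer, no enzyme.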
# WRN helicase inh = qHTS for Inhibitors of WRN Helicase; Bifunctional 3'-5' exonuclease/ATP-dependent helicase WRN (Homo sapiens), Q14191; WRN helicase unwinding, fluorescent forked duplex, kinetic; Potency, µM (titrated, usually from 114 µM), for the others: top-dose activity change, negative = inhibition, usual class: inhibitors; 360,000 compounds, 0.46% hits; AID 651768, 2012; note: potency is the fitted concentration of half-maximal effect; % is set by controls: 0 for no effect and ±100 for the full control effect; nearly all actives have a fitted effect of over 55% in size
#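 Primary qHTS, 1536-well format. 20 nM WRN + compound, 15 min RT; start with 100 nM forked fluorophore/quencher duplex, 2 mM ATP (final); kinetic read ex 525/em 598 nm.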
# GALK confirm = Confirmation Assay for Inhibitors of Human Galactokinase (GALK); shares compounds with Pol eta inh-1; purified GALK, Kinase-Glo ATP depletion luminescence; Potency, µM (top dose mostly 115 µM), for inactives: at the highest dose activity, negative = inhibition, hits mostly inhibitors; 150 compounds, 70% hits
# Target sequence (P51570 whole entry, looked up): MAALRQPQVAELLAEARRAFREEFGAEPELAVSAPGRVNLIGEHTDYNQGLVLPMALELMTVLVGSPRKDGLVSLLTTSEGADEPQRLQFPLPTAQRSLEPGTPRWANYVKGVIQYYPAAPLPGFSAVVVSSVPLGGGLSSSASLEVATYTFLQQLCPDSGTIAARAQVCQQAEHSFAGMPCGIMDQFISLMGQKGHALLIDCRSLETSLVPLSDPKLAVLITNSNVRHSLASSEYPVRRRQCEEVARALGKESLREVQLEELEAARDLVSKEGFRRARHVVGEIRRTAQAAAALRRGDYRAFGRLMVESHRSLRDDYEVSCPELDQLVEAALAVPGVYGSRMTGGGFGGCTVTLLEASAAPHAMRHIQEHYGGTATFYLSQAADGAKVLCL
# GALK redox cs = Confirmatory Assay for Inhibitors of Human Galactokinase (GALK): Phenol-HRP redox assay counterscreen. shares compounds with Pol eta inh-1. Phenol red-HRP H2O2 redox cycling, absorbance 600 nm. Potency, µM (titrated, usually from 115 µM), for the others: at the highest dose activity change, negative = H2O2 signal, most hits filed as inhibitors. 150 compounds, 40% hits. AID 2035, 2009
# HEK293 viability = Secondary Assay for Inhibitors of Human Galactokinase (GALK): HEK-293 Cell Viability Assay | shares compounds with Pol eta inh-1 | HEK-293 viability, ATP luminescence (CellTiter-Glo), 24/48 h | Potency, µM (top dose mostly 46.1 µM), for the others: at the top dose activity change, negative = cytotoxicity, most hits filed as inhibitors | 170 compounds, 10% hits | AID 2547, 2010; note: potency is the fitted concentration of half-maximal effect; % is set by controls: 0 for no effect and ±100 for the full control effect
# Pol kappa inh-2 = qHTS for Inhibitors of Polymerase Kappa: Confirmatory Assay for Cherry-picked Compounds | purified Pol-kappa, fluorescent strand-displacement substrate | AID 720501, 2013 | 920 compounds, 76% hits | shares compounds with Pol eta inh-1 | Potency, µM, most hits filed as inhibitors; note: potency is the fitted concentration of half-maximal effect
# Pol eta inh-2 = qHTS for Inhibitors of Polymerase Eta: Confirmatory Assay for Cherry-picked Compounds; shares compounds with Pol eta inh-1; Pol eta primer extension, TAMRA/BHQ fluorescence, 10 min; Potency, µM, usual class: inhibitors; 2,600 compounds, 64% hits; AID 720502, 2013; note: potency is the fitted concentration of half-maximal effect
# Active calls of the source: *; u = inconclusive; x = no result given; [ ] = remark or other dose. Unless noted, calls come from the whole dose curve; as a rule, active = well fitted curve in the direction sought with a large enough effect; inconclusive = small, poorly fitted or top-dose-only effect, or another doubt; inactive = no such curve, though single readings can be large; an effect the other way counts as inactive or inconclusive.
SMILES,Pol iota inh,PI5P4Ka inh,Pol beta inh,Pol eta inh-1,Pol kappa inh-1,WRN helicase inh,others
CC[N+](CC)=N/N=C1\C=CC[N+]([O-])=C1,x,-6.1,x,x,x,-0.9%,
O=C(/C=C/c1ccco1)Nc1sc2c(c1C(=O)O)CCC2,u,x,-82.9%,79.4µM*,u,-3.2%[11.6 µM],Pol eta inh-2=u
O=C(Nc1ccsc1C(=O)O)c1cccc(Oc2ccccc2)c1,121.0%,u,11.9%,-4.7%,-3.8%,-9.0%,
CC(=O)c1ccc(S(=O)(=O)Nc2ccc(-n3cnnn3)cc2)cc1,39.8µM*,u,x,31.6µM*,-35.2%,4.9%[11.6 µM],Pol eta inh-2=u
O=c1cc(-c2ccc(O)c(-c3c(O)cc(O)c4c(=O)cc(-c5ccc(O)cc5)oc34)c2)oc2cc(O)cc(O)c12,31.6µM*,-96.3*,-21.6%,17.8µM*,79.4µM*,u,Pol eta inh-2=33.8*
CC(C)CNS(=O)(=O)c1ccc(CCC(=O)NCCC2=CCCCC2)cc1,4.9%,-3.2,5.6%,-2.7%,-16.2%,4.9%,
COCCn1c(SC(C)C(=O)NCC2CCCO2)nc2sc3c(c2c1=O)CCC3 (stereo unspecified),u,-18.0,x,u,-1.9%,-23.1%,Pol eta inh-2=u
Cc1cc(NC(=O)CS(=O)CC(=O)Nc2c(C)cccc2C)ccc1-n1cnnn1 (stereo unspecified),-0.9%,-0.5,49.0%,-8.2%,-0.3%,6.5%,
O=C(COC(=O)/C=C/c1ccccc1)NCc1ccco1,x,-11.6,x,-4.0%,x,6.8%,
COc1ccc(NC(=O)c2cc(S(=O)(=O)N3CCCCCC3)cn2C)cc1Cl,4.7%,x,-0.1%,-16.8%,-11.7%[60.1 µM],x,
Cc1ccc(-n2ncc3c2CC(C)(C)CC3NC(=O)CCN2CCCO2)cc1 (stereo unspecified),-7.0%,-0.7,29.0%,0.7%,2.0%,-9.5%,
O=C1NC(Cc2ccccc2)C(=O)N1Cc1ccccc1 (stereo unspecified),26.1%,-2.1,x,-10.9%,-5.4%,2.4%,
N#Cc1c(/N=C/c2ccc(-c3ccc(C(=O)O)c(Cl)c3)o2)sc2c1CCCC2,-20.3%,-14.0,x,22.4µM*,-33.0%,-30.9%,Pol eta inh-2=u
COc1cc(/C=C2\SC(=O)NC2=O)ccc1Oc1ccc([N+](=O)[O-])cc1[N+](=O)[O-],u,2.9,89.1µM*,50.1µM*,u,-35.1%,Pol eta inh-2=u
Cc1ccc([C@@H]2CC=C(C(=O)O)[C@H](c3ccc(C(C)(C)C)cc3)N2S(=O)(=O)c2ccc(C)cc2)cc1,u,-22.6,x,89.1µM*,-11.9%,-20.3%,Pol kappa inh-2=u
COc1ccc(Nc2ccnc3ccccc23)cc1,3.9%,u,10.0%,-11.8%,-8.7%,-5.7%,
Cc1c(NC(=O)C(C)OC(=O)c2ccc([N+](=O)[O-])s2)c(=O)n(-c2ccccc2)n1C (stereo unspecified),u,-9.3,10µM*,50.1µM*,u,-0.2%[11.6 µM],Pol eta inh-2=u
Cc1oc2ncn(C)c(=O)c2c1C(=O)N(C)c1ccccc1F,-1.6%,x,0.5%,-17.1%,0.3%,x,
CC1=C(C#N)C(=O)NC(=O)/C1=C\c1ccc(-c2cc(C)c(C)cc2[N+](=O)[O-])o1,u,-65.1*,u,u,u,u,Pol kappa inh-2=u;Pol eta inh-2=u
Cc1ccc(S(=O)(=O)Nc2ccccc2C(=O)Nc2nc(-c3ccc(F)cc3)cs2)cc1,u,-9.6,8.9%,89.1µM*,u,u,Pol eta inh-2=u
CCCC12CN3CC(CCC)(CN(C1)C3c1ccccc1)C2=O (stereo unspecified),11.2%,x,-0.2%,0.6%,-3.9%[60.1 µM],x,
O=C(c1ccco1)N1N=C(c2cccs2)CC1c1ccc(F)cc1 (stereo unspecified),-0.1%,-2.3,4.1%,-18.3%,-12.6%,0.5%,
Cc1cc2c(=O)n(C)c(SCC(=O)Nc3ccccc3)nc2s1,67.2%,-10.7,52.6%,-7.0%,-5.7%,0.3%,
CCCCCn1c(=O)c(C(=O)c2ccccc2)nc2ccccc21,15.9%,4.0,24.8%,-8.9%,-5.6%,-4.6%,
CC(=O)c1ccc(OC(=O)C2CSC3(C)CCC(=O)N23)cc1 (stereo unspecified),17.8µM*,1.6,x,8.91µM*,-35.1%,-22.0%,Pol eta inh-2=u
c1cc(N2CCCCC2)nc(N2CCCCC2)n1,40.7%,0.6,x,-12.1%,-8.5%,7.2%,
COc1ccccc1NC(=O)c1cc2ccc3cccnc3c2[nH]1,3.1%,x,-23.9%,-19.1%,-7.1%[60.1 µM],x,
COC(=O)CCC(=O)N1CCCC(N2CCN(c3cccc(C(F)(F)F)c3)CC2)C1 (stereo unspecified),88.8%,-5.2,-1.2%,-19.3%,-6.1%,-1.0%,
COc1cc(Cl)c(C)cc1NC(=O)Cn1ncc2c(=O)oc3ccccc3c21,11.0%,x,29.6%,-13.2%,5.8%,x,

# Source: PubChem BioAssay
